# Experiments:
# Experiment in all cases: DAPPL (digital affinity profiling via proximity ligation, sequencing); 10 mM Tris-HCl pH 7.5, 50 mM NaCl, 1 mM DTT, 4% glycerol, room temperature, 30 min; GST-TFs on glutathione beads, 16-mer random dsDNA library, 0.1% formaldehyde crosslink after washing; high values mean tight binding
# Conditions in all cases: protein: recombinant; tags: N-terminal GST; dsDNA, one strand shown
# [1] = molecular target: T1, FLI1 (Homo sapiens, UniProt Q01543 1-452)
# T1 sequence: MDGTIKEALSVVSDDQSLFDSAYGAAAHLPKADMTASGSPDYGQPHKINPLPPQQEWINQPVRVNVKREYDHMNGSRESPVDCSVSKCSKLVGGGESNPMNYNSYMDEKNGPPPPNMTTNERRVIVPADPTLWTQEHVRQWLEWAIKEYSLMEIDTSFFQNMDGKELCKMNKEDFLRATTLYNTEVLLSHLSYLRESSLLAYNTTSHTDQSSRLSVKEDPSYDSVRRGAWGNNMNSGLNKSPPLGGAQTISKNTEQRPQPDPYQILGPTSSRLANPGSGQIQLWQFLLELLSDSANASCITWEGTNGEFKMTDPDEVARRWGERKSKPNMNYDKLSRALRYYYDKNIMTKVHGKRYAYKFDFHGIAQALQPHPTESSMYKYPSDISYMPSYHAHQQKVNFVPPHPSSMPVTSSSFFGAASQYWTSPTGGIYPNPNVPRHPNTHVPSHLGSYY
# In short: (§1)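 Yeast served to express human transcription factors as GST fusions, which were then captured on glutathione beads and labelled with DNA barcodes. Pooled with a tag-only sample, they were incubated with 200 nmole of a 16-mer random double-stranded DNA library for 30 min at room temperature in Tris/NaCl/DTT/glycerol buffer, washed, crosslinked with 0.1% formaldehyde, ligated by proximity, amplified by PCR and sequenced. Dividing each hexamer's read frequency for a factor by its frequency for the tag-only sample gives the binding signal.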
# [2] = molecular target: T2, ELK1 (Homo sapiens, UniProt P19419 1-428)
# T2 sequence: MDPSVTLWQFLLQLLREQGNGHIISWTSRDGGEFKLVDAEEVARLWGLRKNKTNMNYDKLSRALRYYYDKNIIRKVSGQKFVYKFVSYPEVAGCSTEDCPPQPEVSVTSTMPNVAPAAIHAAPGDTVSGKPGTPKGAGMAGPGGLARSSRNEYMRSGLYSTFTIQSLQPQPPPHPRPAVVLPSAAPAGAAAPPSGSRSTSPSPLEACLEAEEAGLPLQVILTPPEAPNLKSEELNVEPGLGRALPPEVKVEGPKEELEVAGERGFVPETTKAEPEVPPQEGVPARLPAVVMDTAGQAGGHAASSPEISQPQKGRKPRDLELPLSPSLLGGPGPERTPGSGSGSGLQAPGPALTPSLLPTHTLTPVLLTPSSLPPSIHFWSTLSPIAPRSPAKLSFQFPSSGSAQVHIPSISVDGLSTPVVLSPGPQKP
# In short: as §1
# [3] = molecular target: T3, GABPA (Homo sapiens, UniProt Q06546 1-454)
# T3 sequence: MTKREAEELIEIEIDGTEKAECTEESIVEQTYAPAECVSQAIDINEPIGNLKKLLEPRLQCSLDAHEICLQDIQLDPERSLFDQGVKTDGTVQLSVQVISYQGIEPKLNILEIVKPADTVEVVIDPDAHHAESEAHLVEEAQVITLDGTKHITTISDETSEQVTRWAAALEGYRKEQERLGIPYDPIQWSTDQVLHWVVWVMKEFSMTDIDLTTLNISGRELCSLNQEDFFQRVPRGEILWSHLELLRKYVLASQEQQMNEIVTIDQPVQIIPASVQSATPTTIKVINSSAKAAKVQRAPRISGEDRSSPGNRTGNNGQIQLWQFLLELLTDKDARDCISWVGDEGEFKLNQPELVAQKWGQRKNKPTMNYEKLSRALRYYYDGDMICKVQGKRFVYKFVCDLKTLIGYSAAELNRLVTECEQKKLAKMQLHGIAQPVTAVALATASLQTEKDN
# In short: as §1
# [4] = molecular target: T4, ERG (Homo sapiens, UniProt P11308 1-479)
# T4 sequence: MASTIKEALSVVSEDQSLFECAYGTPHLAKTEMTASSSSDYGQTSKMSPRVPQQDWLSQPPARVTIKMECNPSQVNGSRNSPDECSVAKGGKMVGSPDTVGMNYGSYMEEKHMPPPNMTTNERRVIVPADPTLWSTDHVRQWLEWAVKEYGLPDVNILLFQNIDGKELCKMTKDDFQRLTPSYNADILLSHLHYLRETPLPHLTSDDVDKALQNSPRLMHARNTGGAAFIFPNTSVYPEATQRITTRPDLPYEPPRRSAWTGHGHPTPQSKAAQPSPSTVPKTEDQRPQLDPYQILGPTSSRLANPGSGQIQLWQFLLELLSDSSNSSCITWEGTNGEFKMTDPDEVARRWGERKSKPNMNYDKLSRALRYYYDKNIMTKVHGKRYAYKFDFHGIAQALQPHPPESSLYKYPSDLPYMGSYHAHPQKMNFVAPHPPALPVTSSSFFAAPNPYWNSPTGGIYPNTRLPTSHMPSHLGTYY
# In short: as §1
# [5] = molecular target: ELF1 (Homo sapiens, UniProt P32519 1-619)
# In short: as §1
# [6] = molecular target: T5, EHF (Homo sapiens, UniProt Q9NZC4 1-300)
# T5 sequence: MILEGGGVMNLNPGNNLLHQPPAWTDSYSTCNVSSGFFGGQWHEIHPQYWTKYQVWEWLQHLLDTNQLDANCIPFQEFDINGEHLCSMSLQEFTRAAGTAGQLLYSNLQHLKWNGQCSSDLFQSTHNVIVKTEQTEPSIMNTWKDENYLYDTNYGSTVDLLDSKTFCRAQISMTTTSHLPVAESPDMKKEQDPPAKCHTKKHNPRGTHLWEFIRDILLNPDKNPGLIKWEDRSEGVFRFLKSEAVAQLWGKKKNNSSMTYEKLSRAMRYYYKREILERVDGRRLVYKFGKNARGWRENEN
# In short: as §1
# [7] = molecular target: SPI1 (Homo sapiens, UniProt P17947 1-270)
# In short: as §1
# [8] = molecular target: SPIB (Homo sapiens, UniProt Q01892 1-262)
# In short: as §1
# [9] = molecular target: T6, ELK3 (Homo sapiens, UniProt P41970 1-407)
# T6 sequence: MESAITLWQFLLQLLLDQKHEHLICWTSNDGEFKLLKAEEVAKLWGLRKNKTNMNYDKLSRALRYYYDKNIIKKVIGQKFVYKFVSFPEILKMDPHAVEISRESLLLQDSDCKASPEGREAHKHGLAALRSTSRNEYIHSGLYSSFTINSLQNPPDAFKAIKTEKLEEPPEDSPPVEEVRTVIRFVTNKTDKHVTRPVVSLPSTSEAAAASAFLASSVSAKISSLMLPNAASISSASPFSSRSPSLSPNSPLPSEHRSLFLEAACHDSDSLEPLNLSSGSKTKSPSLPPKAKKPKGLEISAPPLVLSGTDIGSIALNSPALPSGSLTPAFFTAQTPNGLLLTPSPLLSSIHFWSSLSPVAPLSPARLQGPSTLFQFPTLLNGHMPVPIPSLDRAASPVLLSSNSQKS
# In short: as §1
# Chain of ELF1 (P32519 whole entry): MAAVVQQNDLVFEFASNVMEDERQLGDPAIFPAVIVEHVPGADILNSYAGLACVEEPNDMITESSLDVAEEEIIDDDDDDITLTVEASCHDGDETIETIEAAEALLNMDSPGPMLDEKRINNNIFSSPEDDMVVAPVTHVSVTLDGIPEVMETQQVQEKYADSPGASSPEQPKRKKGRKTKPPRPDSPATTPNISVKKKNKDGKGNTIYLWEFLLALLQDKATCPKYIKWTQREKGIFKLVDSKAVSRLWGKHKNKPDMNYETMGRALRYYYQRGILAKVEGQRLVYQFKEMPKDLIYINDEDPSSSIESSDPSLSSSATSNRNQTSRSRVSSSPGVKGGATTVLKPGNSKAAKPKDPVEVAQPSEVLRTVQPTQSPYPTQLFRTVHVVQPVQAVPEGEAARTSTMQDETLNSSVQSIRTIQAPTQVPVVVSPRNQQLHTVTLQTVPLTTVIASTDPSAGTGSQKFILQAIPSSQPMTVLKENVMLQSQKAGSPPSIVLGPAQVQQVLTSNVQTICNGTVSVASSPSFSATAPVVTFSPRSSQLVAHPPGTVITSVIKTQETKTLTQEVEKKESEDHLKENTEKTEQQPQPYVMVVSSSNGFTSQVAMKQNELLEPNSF
# Chain of SPIB (Q01892 whole entry): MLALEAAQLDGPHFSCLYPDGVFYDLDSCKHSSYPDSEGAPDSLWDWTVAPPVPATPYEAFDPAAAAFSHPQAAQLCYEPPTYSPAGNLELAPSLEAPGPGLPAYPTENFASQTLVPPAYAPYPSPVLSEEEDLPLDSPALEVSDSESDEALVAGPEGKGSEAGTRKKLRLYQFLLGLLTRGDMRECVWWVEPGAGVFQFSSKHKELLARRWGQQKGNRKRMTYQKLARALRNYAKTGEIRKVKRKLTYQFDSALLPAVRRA
sequence,measurement,setting,value
TTATCC,binding signal,[1],"1.47 fold enrichment (6-mer frequency, TF over GST control)"
same,binding signal,[2],"1.39 fold enrichment (6-mer frequency, TF over GST control)"
same,binding signal,[3],"1.37 fold enrichment (6-mer frequency, TF over GST control)"
same,binding signal,[4],"1.43 fold enrichment (6-mer frequency, TF over GST control)"
same,binding signal,[5],"1.31 fold enrichment (6-mer frequency, TF over GST control)"
same,binding signal,[6],"1.52 fold enrichment (6-mer frequency, TF over GST control)"
same,binding signal,[7],"1.41 fold enrichment (6-mer frequency, TF over GST control)"
same,binding signal,[8],"1.54 fold enrichment (6-mer frequency, TF over GST control)"
same,binding signal,[9],"1.5 fold enrichment (6-mer frequency, TF over GST control)"
